Hits are enriched below; roughly 9.9% of the tested compounds scored in any of these assays.
KB-V1 MDR tox: qHTS assay for MDR1-selective chemotherapeutics: Primary screen using the drug-selected MDR subline cells KB-V1; KB-V1 MDR cells viability, CellTiter-Glo, 72 h; Potency, µM (titrated, usually from 46.1 µM), hits mostly cytotoxic; 3.4% of 400,000 active; AID 1347076, 2019; further: potency means the concentration at half of the fitted maximal effect; on the % scale 0 is the no-effect control and ±100 the full control effect; nearly all actives have a fitted effect of over 60% in size
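KB-V1 MDR subline cells in DMEM (phenol-red free, 10% FBS) exposed to compounds in qHTS concentration series for 72 h at 37 degrees C. Viability read by CellTiter-Glo luminescence; concentration-effect curves fitted after normalization and correction.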
SW480 rerep: A quantitative high throughput screen for small molecules that induce DNA re-replication in SW480 colon adenocarcinoma cells; SW480 DNA re-replication, Hoechst DNA content imaging, 48 h; Potency, µM (highest dose often 46.1 µM), for inactives: top-dose re-replication activation, most hits filed as activators; 1.8% of 340,000 active; AID 624297, 2012; further: potency means the concentration at half of the fitted maximal effect; % of control where 0% means no effect; nearly all actives have a fitted effect of over 55% in size
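250 cells/well; 23 nL cpd via pin tool; 48 hr, 37 C, 5% CO2; Hoechst 40 min; imager read of total nuclear intensity, ex 405/em 500-530 nm.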
MCF10A rereplic: A quantitative high throughput screen for small molecules that induce DNA re-replication in MCF 10a normal breast cells | MCF 10A DNA re-replication, Hoechst nuclear intensity, 48 h | Potency, µM (doses to about 46.1 µM), inactives show top-dose activity, positive = re-replication, hits mostly activators | 2.9% of 350,000 active | AID 624296, 2012; further: potency means the concentration at half of the fitted maximal effect; % of control where 0% means no effect; nearly all actives have a fitted effect of over 50% in size
IL-1B inflam inh: qHTS for Inhibitors of Inflammasome Signaling: IL-1-beta AlphaLISA Primary Screen. THP-1 LPS/ATP IL-1B secretion, AlphaLISA, 16 h; stronger effect = lower value. activity change, % at 57.5 µM. 4.7% of 360,000 active; in the data active means activity change below about -50%; inconclusive means mostly about -30% to -49%; further: on the % scale 0 is the no-effect control and ±100 the full control effect
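THP-1 cells pretreated 1 hr with compounds (up to 57.5 uM final), then stimulated with LPS (250 ng/mL final) plus ATP (1.25 mM final); secreted IL-1B measured by AlphaLISA after 16 hr, decreased signal indicating inhibition.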
KB-3-1 cytotox: qHTS assay for MDR1-selective chemotherapeutics: Primary screen using the parental adenocarcinoma cell KB-3-1 | KB-3-1 viability, CellTiter-Glo ATP luminescence, 72 h | Potency, µM (highest dose often 46.1 µM), hits mostly cytotoxic | 1.4% of 400,000 active | AID 1347075, 2019; further: potency means the concentration at half of the fitted maximal effect; on the % scale 0 is the no-effect control and ±100 the full control effect; nearly all actives have a fitted effect of over 60% in size
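Cytotoxicity measured as CellTiter-Glo luminescence after 72 h at 37 C. Compound titrations were pinned onto drug-naive KB-3-1 parental adenocarcinoma cells grown in DMEM with 10% FBS, and normalized data fitted to concentration-response curves.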
Numbers without * were called inactive; i = inactive; u = inconclusive; x = not tested or not shown; ! = not active in a repeat; [ ] = remark or other dose. Unless noted, the call rests on the fitted dose curve; in most records, active means well fitted curve in the direction sought with a large enough effect; inconclusive means small, poorly fitted or top-dose-only effect, or another doubt; inactive means no such curve, though single readings can be large; an effect the other way counts as inactive or inconclusive.

SMILES	KB-V1 MDR tox	SW480 rerep	MCF10A rereplic	IL-1B inflam inh	KB-3-1 cytotox
CSc1nnc(-c2sc3cc(C(F)(F)F)cnc3c2-c2ccccn2)n1C	18µM*	10%	7%	6	u
Cc1ccc(C(=O)NC2(C(F)(F)F)NC(=O)N(c3ccc(Cl)cc3)C2=O)cc1 (stereo unspecified)	i	1%	10%	-61*	i
COc1ccc(C2CC(c3ccccc3)=NN2C(=O)COC(=O)C2CC2)cc1 (stereo unspecified)	u	-1%	4%	-14	i
CCOC(=O)c1ccc(NC(=O)c2cn(-c3ccccc3)nc2-c2ccc(Br)cc2)cc1	i	x	x	x	i
CN1CCN(c2ccc(C(=O)c3ccc(Br)cc3)cc2[N+](=O)[O-])CC1	u	u	1%	-220*	i
CCN(CC)S(=O)(=O)c1cccc(NC(=O)CCNC(=O)NC23CC4CC(CC(C4)C2)C3)c1	i	u	u	-22	u
CC1CC1C(=O)Nc1nc(-c2ccccc2)cs1 (stereo unspecified)	i	0%	7%	9	i
O=C(Nc1ccc(F)cc1)C1CC(=O)n2cnnc2N1 (stereo unspecified)	i	0.65µM*	-29%	14	i
COc1ccc2[nH]c3c(NCCCOC(C)C)ncnc3c2c1	u	u	-11%	-67*	i
Nc1ccc(-c2nc3ccc(N)cc3[nH]2)cc1	i	5%	0%	12	i
Cc1ccc2nc(-c3ccc(F)cc3)c(Cc3ccccc3C(F)(F)F)n2c1	i	x	x	14	i
NC(=O)c1ccsc1NC(=O)CS(=O)(=O)c1ccc(F)cc1	i	-6%	1%	-7	i
Cc1ccc(-n2nnnc2CNC(=O)c2ccc3c(c2)OCO3)cc1C	i	-8%	-6%	19	i
O=C(COc1ccc(S(=O)(=O)N2CCOCC2)cc1)NCCc1ccc(Cl)cc1	i	x	x	-24	i
CCc1ccc(C(=O)c2cn(CC(=O)Nc3ccc4c(c3)OCO4)c3ccc(OC)cc3c2=O)cc1	u	x	x	x	i
COc1ccc(-c2cc(C(=O)N3CCN(S(=O)(=O)c4ccc(C)cc4)CC3)[nH]n2)cc1	i	7%	3%	-20	i
CCCCC(=O)NC(c1ccc(N(C)C)cc1)c1ccc2cccnc2c1O (stereo unspecified)	u	u	u	116	u
Cc1nc2nc(SCC(=O)NCCc3ccccc3)nn2c(C)c1Cc1c(F)cccc1Cl	i	x	x	x	i
O=C(N/N=C/c1cccnc1)c1cc(-c2ccccc2OCc2ccccc2)n[nH]1	u	u	15µM*	-23	u
CCOC(=O)C(C)Sc1nc(=O)n2cc(C)ccc2n1 (stereo unspecified)	i	-13%	-1%	-101*	i
COc1cccc(NC(=O)c2cnc(SC)nc2)c1	i	1%	-13%	71	i
C[C@@H]1C=CC(=O)O[C@@H]1c1ccc(Cl)cc1	u	1%	u	-108*	i
COc1ccc2c(c1OC)C(=O)N1c3ccccc3C(=O)N(c3ccccc3F)C21 (stereo unspecified)	5.8µM*	-5%[9.22 µM]	u	-22	i
CC1(C)Cc2cccc(OCC(=O)NCc3cccs3)c2O1	u	22%	7%	4	i
Cc1cc(C)nc(NC(=O)c2c(F)c(F)c(F)c(C(=O)Nc3cc(C)cc(C)n3)c2F)c1	i	u	8.2µM*	-69*	u
SMILES	KB-V1 MDR tox	SW480 rerep	MCF10A rereplic	IL-1B inflam inh	KB-3-1 cytotox
CC(=O)c1sc(NS(=O)(=O)c2ccc(C)cc2)nc1-c1ccccc1	i	-14%	u	-7	i
O=C(COC(=O)c1ccccc1)Nc1ccc2[nH]c(=O)[nH]c2c1	u	-114%	u	31	i
CC(C)(C)OC(=O)NCCc1nnc(SCc2ccccc2Cl)o1	i	1%	12%	9	i
COc1ccccc1N=NNc1ccccc1OC	i	x	x	-12	i
CCN(Cc1ccccc1)C(=O)C1CCN(Cc2ccc(SC)cc2)CC1	i	-3%	6%	-28	i
CC1(C)CC(=O)c2c(O)cc(OCC(=O)N3CCN(c4ccc(F)cc4)CC3)cc2O1	u	7%	1%	-55*	i
O=C(Nc1ccccn1)c1cccs1	i	-6%[9.22 µM]	1%	6	u
CCn1c(COc2ccc(C)cc2)nnc1SCc1nc2ccccc2[nH]1	2.6µM*	2%	22%	-11	i
COC(=O)c1ccc(CCc2cc(O)ccc2O)cc1	u	u	u	u	i
c1csc(-c2nnc(Cc3cccc4ccccc34)o2)c1	15µM*	-2%	13%	17	i
COc1ccc(C(C(=O)NC2CCCC2)N(C(=O)c2snc(C(N)=O)c2N)c2ccccc2OC)cc1OC (stereo unspecified)	u	-3%	8%	-9	i
O=C(NCCc1ccccc1)C1CCN(S(=O)(=O)N2CCC3(CC2)OCCO3)CC1	i	u	2%	12	i
Cc1cc(Br)cc2c(C(=O)NCC3CCCO3)cc(-c3cccs3)nc12 (stereo unspecified)	x	u	15µM*	6	x
COc1cccc(CCc2ccccc2OCC(CN(C)C)OC(=O)CCC(=O)O)c1 (stereo unspecified)	i	30µM*	29%	x	i
Cc1cccc(C)c1NC(=O)C(c1ccccc1)N1CCC(c2ccccc2)CC1 (stereo unspecified)	i	x	x	0	i
CCOc1cc(C2c3c(oc4ccccc4c3=O)C(=O)N2Cc2ccc3c(c2)OCO3)ccc1O (stereo unspecified)	i	x	x	x	i
O=C1/C(=C\c2cccnc2)SC(=S)N1C1CCS(=O)(=O)C1 (stereo unspecified)	i	u	15µM*	-79*	u
Cc1cccc(C)c1NC(=O)CSc1nc(-c2cccs2)cc(C(F)(F)F)n1	u	x	x	x	i
Cn1cnc([N+](=O)[O-])c1Sc1ccc(Br)cc1	i	u	6.5µM*	u	i
Cc1ccc(-c2n[nH]c3c2C(c2ccccc2)N(c2ccc(C(=O)O)cc2)C3=O)cc1 (stereo unspecified)	i	0%	-4%	-6	i
O=C(Nc1ccc(CN2CCOCC2)cc1)c1ccc(-c2cc(Cl)ccc2Cl)o1	u	u	u	-64*	u
CC(=O)C(=Cc1ccc(-c2ccccc2)cc1)C(=O)c1ccccc1	u	x	x	-112*	u

High-throughput results: PubChem, National Center for Advancing Translational Sciences (NCATS)
